Data: the supplement of paper PMC9588786
± gives the standard deviation of the averaged measurements.

System: HT-1080
Experiment: relative cell viability with RSL3 co-treatment (fraction of control); higher = stronger protection from RSL3-induced ferroptosis (higher viability)
Conditions: 10 µM
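Also: viability read as CCK-8 absorbance at 450 nm in cells co-exposed to the GPX4 inhibitor RSL3, relative to a 0.01% DMSO vehicle control.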

Compound	relative cell viability
C=CC(=O)Nc1cc(Nc2nccc(-c3cn(C)c4ccccc34)n2)c(OC)cc1N(C)CCN(C)C [Osimertinib (AZD9291)]	0.403 ± 0.068
O=C(NCc1cccc(O)c1)Nc1nc(-c2ccncc2)cs1	0.77 ± 0.05
COc1ccc(-c2nc(N3CCOCC3)c3sc(CN(C)c4ncc(C(=O)NO)cn4)cc3n2)cn1	0.577 ± 0.15
COc1cc2ncnc(Nc3ccc(F)c(Cl)c3)c2cc1NC(=O)/C=C/CN1CCCCC1	0.61 ± 0.046
O=C(/C=C/c1ccc(O)c(O)c1)c1ccc(O)cc1O [Butein]	0.74 ± 0.075
C[C@H](Nc1ncnc2nc[nH]c12)c1cc2cccc(Cl)c2c(=O)n1-c1ccccc1 [Duvelisib (IPI-145, INK1197)]	0.717 ± 0.025
O=C1Nc2ccccc2/C1=C1/Nc2ccccc2C1=O [Indirubin]	0.75 ± 0.066
O=C(c1ccc(F)c(F)c1Nc1ccc(I)cc1F)N1CC(O)([C@@H]2CCCCN2)C1 [Cobimetinib (GDC-0973, RG7420)]	0.797 ± 0.032
Cc1cc(Nc2nc(N[C@@H](C)c3ccc(F)cc3)c(C#N)cc2F)n[nH]1	0.29 ± 0.017
CCN(CC)CCNC(=O)c1c(C)[nH]c(/C=C2\C(=O)Nc3ccc(F)cc32)c1C [Sunitinib Malate]	0.543 ± 0.099
CN1CCN(C2CCN(C(=O)Nc3cc(Oc4ccc(NC(=O)C5(C(=O)Nc6ccc(F)cc6)CC5)c(F)c4)ccn3)CC2)CC1 [Golvatinib (E7050)]	0.717 ± 0.065
COc1cccc(-c2cc(=O)c3ccccc3o2)c1N	0.717 ± 0.064
CC(C)(C#N)c1ccc(N2C(=O)OCc3cnc4ccc(-c5cnc6ccccc6c5)cc4c32)cc1	0.45 ± 0.18
Cc1ccc(NC(=O)c2ccc(CN3CCN(C)CC3)cc2)cc1Nc1nc(-c2cccnc2)cs1 [Masitinib (AB1010)]	0.67 ± 0.12
CN(C[C@@H]1COCCO1)S(=O)(=O)Nc1ccc2ccc3ncc(-c4cnn(C)c4)cc3c(=O)c2c1	0.657 ± 0.25
COC(=O)Nc1ccc(-c2nc(N3CCOCC3)c3cnn(C4CCN(C(=O)OC)CC4)c3n2)cc1	0.547 ± 0.18
O=C(O)c1ccc(Nc2ncc3c(n2)-c2ccc(Cl)cc2C(c2c(F)cccc2F)=NC3)cc1	0.433 ± 0.045
CO[C@@H](C(=O)N1Cc2[nH]nc(NC(=O)c3ccc(N4CCN(C)CC4)cc3)c2C1)c1ccccc1	0.507 ± 0.1
N#Cc1c(O)c2c(-c3ccc(-c4ccccc4O)cc3)csc2[nH]c1=O	0.793 ± 0.046

Compound	relative cell viability
Cc1ccc(C(=O)Nc2cccc(C(F)(F)F)c2)cc1Nc1nc(-c2cccnc2)nc2c1cnn2C	0.473 ± 0.23
Cc1[nH]c(/C=C2\C(=O)Nc3ccc(S(=O)(=O)Cc4c(Cl)cccc4Cl)cc32)c(C)c1C(=O)N1CCC[C@@H]1CN1CCCC1	0.19 ± 0.046
Cn1cc(-c2ccc3nnc(C(F)(F)c4ccc5ncccc5c4)n3n2)cn1	0.743 ± 0.04
CO[C@H]1C[C@@H]2CC[C@@H](C)[C@@](O)(O2)C(=O)C(=O)N2CCCC[C@H]2C(=O)O[C@H]([C@H](C)C[C@@H]2CC[C@@H](OCCO)[C@H](OC)C2)CC(=O)[C@H](C)/C=C(\C)[C@@H](O)[C@@H](OC)C(=O)[C@H](C)C[C@H](C)/C=C/C=C/C=C/1C [Everolimus (RAD001)]	0.607 ± 0.13
CC(C)CC(=O)Nc1n[nH]c2c1CN(C(=O)C1CCN(C)CC1)C2(C)C	0.78 ± 0.069
CCC[C@H](NC(=O)/C(C#N)=C/c1cccc(Br)n1)c1ccccc1 [Degrasyn (WP1130)]	0.793 ± 0.064
O=C(Nc1cccc(Nc2ncc(Br)c(NCCc3cnc[nH]3)n2)c1)N1CCCC1	0.743 ± 0.04
CC(C)(CCCCCC(O)CCCCCC(C)(C)C(=O)O)C(=O)O	0.843 ± 0.078
C[C@@]1(C(=O)Nc2ccc(F)nc2)CCCN1c1nc(Nc2cc(C3CC3)n[nH]2)c2cccn2n1	0.483 ± 0.05
Cc1c[nH]c2nc(Nc3ccc(N4CCN(C)CC4)c(F)c3)nc(-c3cccc(CC#N)c3)c12	0.123 ± 0.1
O=C(c1ccc(Nc2nccc(-c3cc4ccccc4s3)n2)cc1)N1CCC(N2CCCC2)CC1 [IKK-16 (IKK Inhibitor VII)]	0.277 ± 0.038
O=C(c1cccc(Cl)c1F)N1CCN(Cc2cccc(Nc3nccs3)n2)CC1	0.573 ± 0.049
CC1=C(C(=O)Nc2cc3cn[nH]c3cc2F)C(c2ccc(C(F)(F)F)cc2)CC(=O)N1 (stereo not drawn)	0.883 ± 0.084
COCCOc1cnc2ccn([C@H](C)c3nnc4c(F)cc(-c5cnn(C)c5)cn34)c(=O)c2c1	0.7767 ± 0.0058
N#C/C(=C\c1ccc(O)c(O)c1)C(=O)NCc1ccccc1 [AG-490 (Tyrphostin B42)]	0.55 ± 0.12
COc1ccc(F)c(F)c1C(=O)c1cnc(NC2CCN(S(C)(=O)=O)CC2)nc1N	0.577 ± 0.15
NC(=O)Nc1cc(-c2cccc(F)c2)sc1C(=O)N[C@H]1CCCNC1	0.55 ± 0.01
O=c1cc(-c2cccc3c2Sc2ccccc2S3)oc(N2CCOCC2)c1	0.57 ± 0.21
CC(C)N(CCC(=O)c1ccc2ccccc2c1)Cc1ccccc1	0.863 ± 0.12
